# From PMC7862700, “An all-to-all approach to the identification of sequence-specific readers for epigenetic DNA modifications on cytosine”
# Key:
# Assay in all cases: DAPPL (digital affinity profiling via proximity ligation, sequencing); 10 mM Tris-HCl pH 7.5, 50 mM NaCl, 1 mM DTT, 4% glycerol, room temperature, 30 min; GST-TFs on glutathione beads, 16-mer random dsDNA library, 0.1% formaldehyde crosslink after washing; high values mean tight binding
# FLI1 = target: T1, FLI1 (Homo sapiens, UniProt Q01543 1-452); conditions: protein: recombinant; tags: N-terminal GST; dsDNA, one strand shown
# T1 sequence: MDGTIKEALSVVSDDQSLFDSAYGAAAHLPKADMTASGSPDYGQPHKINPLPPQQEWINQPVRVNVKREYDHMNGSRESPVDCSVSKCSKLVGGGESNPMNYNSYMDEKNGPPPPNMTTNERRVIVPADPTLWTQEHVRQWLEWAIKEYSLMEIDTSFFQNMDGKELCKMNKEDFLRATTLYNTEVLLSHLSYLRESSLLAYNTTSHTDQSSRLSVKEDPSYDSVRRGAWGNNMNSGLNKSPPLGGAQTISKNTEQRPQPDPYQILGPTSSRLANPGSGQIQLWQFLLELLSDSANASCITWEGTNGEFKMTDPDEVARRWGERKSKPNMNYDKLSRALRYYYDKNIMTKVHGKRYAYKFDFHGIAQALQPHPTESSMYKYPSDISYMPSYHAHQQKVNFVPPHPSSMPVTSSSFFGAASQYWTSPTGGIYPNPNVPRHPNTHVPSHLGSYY
# Method in brief: (§1)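 GST fusions of human transcription factors were expressed in yeast and captured with glutathione beads. Once given DNA barcodes and pooled alongside a tag-only sample, they were incubated for 30 min at room temperature with 200 nmole of a random double-stranded 16-mer DNA library in Tris/NaCl/DTT/glycerol buffer, then washed, crosslinked (0.1% formaldehyde), proximity-ligated, PCR-amplified and sequenced on an Illumina NextSeq500. The binding signal of each hexamer is its read frequency for a factor divided by its frequency for the tag-only sample.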
# ELK1 = target: T2, ELK1 (Homo sapiens, UniProt P19419 1-428); conditions: protein: recombinant; tags: N-terminal GST; dsDNA, one strand shown
# T2 sequence: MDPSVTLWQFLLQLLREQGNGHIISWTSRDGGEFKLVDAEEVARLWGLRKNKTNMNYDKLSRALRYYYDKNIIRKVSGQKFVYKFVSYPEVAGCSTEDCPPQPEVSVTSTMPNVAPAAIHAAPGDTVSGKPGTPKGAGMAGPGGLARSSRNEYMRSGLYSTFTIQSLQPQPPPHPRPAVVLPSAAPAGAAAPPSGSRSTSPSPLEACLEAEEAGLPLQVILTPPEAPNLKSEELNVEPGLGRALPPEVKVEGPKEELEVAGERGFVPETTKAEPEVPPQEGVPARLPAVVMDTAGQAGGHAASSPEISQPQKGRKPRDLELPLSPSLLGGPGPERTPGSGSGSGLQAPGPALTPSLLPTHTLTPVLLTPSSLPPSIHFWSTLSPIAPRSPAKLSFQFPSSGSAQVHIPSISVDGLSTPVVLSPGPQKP
# Method in brief: as §1
# GABPA = target: T3, GABPA (Homo sapiens, UniProt Q06546 1-454); conditions: protein: recombinant; tags: N-terminal GST; dsDNA, one strand shown
# T3 sequence: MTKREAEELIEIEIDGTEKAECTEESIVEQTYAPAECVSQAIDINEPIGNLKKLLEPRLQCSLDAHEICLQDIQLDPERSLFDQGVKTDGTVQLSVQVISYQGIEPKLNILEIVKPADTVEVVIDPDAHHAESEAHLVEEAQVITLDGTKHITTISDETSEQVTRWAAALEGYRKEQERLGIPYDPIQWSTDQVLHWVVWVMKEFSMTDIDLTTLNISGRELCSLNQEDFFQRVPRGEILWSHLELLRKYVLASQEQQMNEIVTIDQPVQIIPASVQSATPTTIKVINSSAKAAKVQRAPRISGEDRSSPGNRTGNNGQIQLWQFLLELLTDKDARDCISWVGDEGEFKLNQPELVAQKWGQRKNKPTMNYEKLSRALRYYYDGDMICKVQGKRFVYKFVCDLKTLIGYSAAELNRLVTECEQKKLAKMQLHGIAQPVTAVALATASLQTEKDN
# Method in brief: as §1
# ERG = target: T4, ERG (Homo sapiens, UniProt P11308 1-479); conditions: protein: recombinant; tags: N-terminal GST; dsDNA, one strand shown
# T4 sequence: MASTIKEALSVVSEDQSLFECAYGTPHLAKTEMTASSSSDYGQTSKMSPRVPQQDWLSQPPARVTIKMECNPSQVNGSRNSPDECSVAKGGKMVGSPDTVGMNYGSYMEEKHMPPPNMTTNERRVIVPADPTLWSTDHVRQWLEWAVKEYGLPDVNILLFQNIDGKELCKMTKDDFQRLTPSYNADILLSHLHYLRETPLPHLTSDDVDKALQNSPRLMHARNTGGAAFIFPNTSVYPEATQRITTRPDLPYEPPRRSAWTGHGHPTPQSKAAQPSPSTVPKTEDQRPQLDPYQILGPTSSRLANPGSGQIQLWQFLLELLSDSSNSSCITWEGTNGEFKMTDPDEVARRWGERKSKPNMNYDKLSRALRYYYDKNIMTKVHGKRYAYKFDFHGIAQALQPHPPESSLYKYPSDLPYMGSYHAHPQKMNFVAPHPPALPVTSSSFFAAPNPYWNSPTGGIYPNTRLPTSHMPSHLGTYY
# Method in brief: as §1
# ELF1 = ELF1 (Homo sapiens, UniProt P32519 1-619); conditions: protein: recombinant; tags: N-terminal GST; dsDNA, one strand shown
# Method in brief: as §1
# EHF = target: T5, EHF (Homo sapiens, UniProt Q9NZC4 1-300); conditions: protein: recombinant; tags: N-terminal GST; dsDNA, one strand shown
# T5 sequence: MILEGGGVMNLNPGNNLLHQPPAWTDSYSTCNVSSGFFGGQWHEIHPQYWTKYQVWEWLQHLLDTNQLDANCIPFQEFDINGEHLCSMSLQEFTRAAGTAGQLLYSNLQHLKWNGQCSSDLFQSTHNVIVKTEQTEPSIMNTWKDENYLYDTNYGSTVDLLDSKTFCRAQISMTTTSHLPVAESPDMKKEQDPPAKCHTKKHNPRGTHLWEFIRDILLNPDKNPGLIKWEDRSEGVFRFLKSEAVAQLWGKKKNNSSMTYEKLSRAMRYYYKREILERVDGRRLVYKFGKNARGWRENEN
# Method in brief: as §1
# SPI1 = SPI1 (Homo sapiens, UniProt P17947 1-270); conditions: protein: recombinant; tags: N-terminal GST; dsDNA, one strand shown
# Method in brief: as §1
# SPIB = SPIB (Homo sapiens, UniProt Q01892 1-262); conditions: protein: recombinant; tags: N-terminal GST; dsDNA, one strand shown
# Method in brief: as §1
# ELK3 = target: T6, ELK3 (Homo sapiens, UniProt P41970 1-407); conditions: protein: recombinant; tags: N-terminal GST; dsDNA, one strand shown
# T6 sequence: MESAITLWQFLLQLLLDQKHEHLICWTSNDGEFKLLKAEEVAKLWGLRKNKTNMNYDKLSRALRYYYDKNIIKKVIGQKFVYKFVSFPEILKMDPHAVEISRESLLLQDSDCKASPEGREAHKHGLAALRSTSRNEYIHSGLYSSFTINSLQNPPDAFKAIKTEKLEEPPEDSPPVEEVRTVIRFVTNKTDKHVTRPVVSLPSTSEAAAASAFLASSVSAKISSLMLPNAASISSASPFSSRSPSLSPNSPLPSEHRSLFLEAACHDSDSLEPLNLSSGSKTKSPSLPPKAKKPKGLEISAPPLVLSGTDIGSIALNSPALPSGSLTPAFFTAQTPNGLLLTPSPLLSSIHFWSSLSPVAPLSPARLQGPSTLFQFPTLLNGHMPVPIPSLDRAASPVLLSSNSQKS
# Method in brief: as §1
# FEV = target: T7, FEV (Homo sapiens, UniProt Q99581 1-238); conditions: protein: recombinant; tags: N-terminal GST; dsDNA, one strand shown
# T7 sequence: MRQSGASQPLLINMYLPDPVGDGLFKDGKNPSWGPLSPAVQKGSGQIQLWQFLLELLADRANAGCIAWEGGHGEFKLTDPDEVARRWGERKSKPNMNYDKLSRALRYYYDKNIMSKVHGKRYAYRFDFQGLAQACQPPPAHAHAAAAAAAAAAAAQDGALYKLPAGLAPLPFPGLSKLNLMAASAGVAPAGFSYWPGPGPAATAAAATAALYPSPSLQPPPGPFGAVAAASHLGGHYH
# Method in brief: as §1
# ETV5 = ETV5 (Homo sapiens, UniProt P41161 1-510); conditions: protein: recombinant; tags: N-terminal GST; dsDNA, one strand shown
# Method in brief: as §1
# HSF1 = HSF1 (Homo sapiens, UniProt Q00613 1-529); conditions: protein: recombinant; tags: N-terminal GST; chain copies: 3; dsDNA, one strand shown
# Method in brief: as §1
# SPIC = target: T8, SPIC (Homo sapiens, UniProt Q8N5J4 1-248); conditions: protein: recombinant; tags: N-terminal GST; dsDNA, one strand shown
# T8 sequence: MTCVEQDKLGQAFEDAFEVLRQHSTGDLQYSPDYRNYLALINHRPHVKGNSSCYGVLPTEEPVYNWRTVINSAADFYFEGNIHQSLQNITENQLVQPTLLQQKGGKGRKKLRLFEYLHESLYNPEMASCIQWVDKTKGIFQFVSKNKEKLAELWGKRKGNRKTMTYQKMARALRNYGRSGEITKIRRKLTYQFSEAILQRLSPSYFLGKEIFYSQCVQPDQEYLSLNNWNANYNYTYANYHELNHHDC
# Method in brief: as §1
# ELF4 = ELF4 (Homo sapiens, UniProt Q99607 1-663); conditions: protein: recombinant; tags: N-terminal GST; dsDNA, one strand shown
# Method in brief: as §1
# ELK4 = target: T9, ELK4 (Homo sapiens, UniProt P28324-2 1-405); conditions: protein: recombinant; tags: N-terminal GST; dsDNA, one strand shown
# T9 sequence: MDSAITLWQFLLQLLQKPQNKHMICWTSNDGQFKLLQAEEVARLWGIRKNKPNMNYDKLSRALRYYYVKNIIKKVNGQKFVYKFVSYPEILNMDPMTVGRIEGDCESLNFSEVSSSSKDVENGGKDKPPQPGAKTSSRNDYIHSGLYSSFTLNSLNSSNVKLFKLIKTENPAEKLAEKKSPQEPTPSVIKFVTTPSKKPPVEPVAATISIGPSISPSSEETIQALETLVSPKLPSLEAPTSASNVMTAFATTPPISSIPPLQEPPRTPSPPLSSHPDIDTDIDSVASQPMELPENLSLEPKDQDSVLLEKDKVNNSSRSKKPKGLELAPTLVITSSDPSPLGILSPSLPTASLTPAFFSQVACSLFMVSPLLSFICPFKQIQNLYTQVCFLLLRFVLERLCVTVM
# Method in brief: as §1
# ETV2 = target: T10, ETV2 (Homo sapiens, UniProt O00321 1-342); conditions: protein: recombinant; tags: N-terminal GST; dsDNA, one strand shown
# T10 sequence: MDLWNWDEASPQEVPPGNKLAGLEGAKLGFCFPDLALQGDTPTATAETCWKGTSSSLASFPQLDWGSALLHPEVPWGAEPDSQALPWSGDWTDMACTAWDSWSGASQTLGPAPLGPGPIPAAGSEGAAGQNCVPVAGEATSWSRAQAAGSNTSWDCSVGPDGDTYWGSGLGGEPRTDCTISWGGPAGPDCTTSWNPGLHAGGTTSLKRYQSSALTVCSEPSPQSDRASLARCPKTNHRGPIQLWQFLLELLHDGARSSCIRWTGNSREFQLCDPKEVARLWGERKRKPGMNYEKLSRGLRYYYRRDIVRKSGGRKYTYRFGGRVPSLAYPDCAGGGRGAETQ
# Method in brief: as §1
# ELF3 = target: T11, ELF3 (Homo sapiens, UniProt P78545 1-371); conditions: protein: recombinant; tags: N-terminal GST; dsDNA, one strand shown
# T11 sequence: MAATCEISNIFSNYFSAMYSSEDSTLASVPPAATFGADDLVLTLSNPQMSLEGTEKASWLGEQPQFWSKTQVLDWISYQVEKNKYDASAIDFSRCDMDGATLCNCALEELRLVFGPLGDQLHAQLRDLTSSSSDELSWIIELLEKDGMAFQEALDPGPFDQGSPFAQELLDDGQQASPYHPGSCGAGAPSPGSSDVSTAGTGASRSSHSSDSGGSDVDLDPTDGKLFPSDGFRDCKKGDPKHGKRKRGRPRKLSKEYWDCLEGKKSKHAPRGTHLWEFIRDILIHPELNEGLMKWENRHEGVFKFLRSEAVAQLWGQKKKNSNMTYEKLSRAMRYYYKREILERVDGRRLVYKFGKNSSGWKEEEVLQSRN
# Method in brief: as §1
# CRX = CRX (Homo sapiens, UniProt O43186 1-299); conditions: protein: recombinant; tags: N-terminal GST; dsDNA, one strand shown
# Method in brief: as §1
# ETV1 = ETV1 (Homo sapiens, UniProt P50549 1-477); conditions: protein: recombinant; tags: N-terminal GST; dsDNA, one strand shown
# Method in brief: as §1
# Chain of ELF4 (Q99607 whole entry): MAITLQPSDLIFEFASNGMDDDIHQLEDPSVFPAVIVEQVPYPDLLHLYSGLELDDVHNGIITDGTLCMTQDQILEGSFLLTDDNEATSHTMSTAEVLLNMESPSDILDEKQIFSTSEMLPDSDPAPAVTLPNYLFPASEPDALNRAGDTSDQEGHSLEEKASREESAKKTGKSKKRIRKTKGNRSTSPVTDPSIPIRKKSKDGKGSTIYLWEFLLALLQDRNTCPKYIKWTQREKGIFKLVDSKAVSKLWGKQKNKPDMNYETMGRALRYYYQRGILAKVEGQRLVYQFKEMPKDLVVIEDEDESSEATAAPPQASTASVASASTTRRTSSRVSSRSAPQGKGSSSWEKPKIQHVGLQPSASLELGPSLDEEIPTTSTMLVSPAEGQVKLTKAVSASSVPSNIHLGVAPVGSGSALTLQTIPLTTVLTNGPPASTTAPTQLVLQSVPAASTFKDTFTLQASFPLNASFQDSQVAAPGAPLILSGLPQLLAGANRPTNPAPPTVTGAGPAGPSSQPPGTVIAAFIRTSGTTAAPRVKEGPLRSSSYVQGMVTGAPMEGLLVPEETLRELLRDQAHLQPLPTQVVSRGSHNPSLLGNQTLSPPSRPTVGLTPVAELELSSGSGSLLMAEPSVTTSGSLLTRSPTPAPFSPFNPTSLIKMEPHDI
# Chain of HSF1 (Q00613 whole entry): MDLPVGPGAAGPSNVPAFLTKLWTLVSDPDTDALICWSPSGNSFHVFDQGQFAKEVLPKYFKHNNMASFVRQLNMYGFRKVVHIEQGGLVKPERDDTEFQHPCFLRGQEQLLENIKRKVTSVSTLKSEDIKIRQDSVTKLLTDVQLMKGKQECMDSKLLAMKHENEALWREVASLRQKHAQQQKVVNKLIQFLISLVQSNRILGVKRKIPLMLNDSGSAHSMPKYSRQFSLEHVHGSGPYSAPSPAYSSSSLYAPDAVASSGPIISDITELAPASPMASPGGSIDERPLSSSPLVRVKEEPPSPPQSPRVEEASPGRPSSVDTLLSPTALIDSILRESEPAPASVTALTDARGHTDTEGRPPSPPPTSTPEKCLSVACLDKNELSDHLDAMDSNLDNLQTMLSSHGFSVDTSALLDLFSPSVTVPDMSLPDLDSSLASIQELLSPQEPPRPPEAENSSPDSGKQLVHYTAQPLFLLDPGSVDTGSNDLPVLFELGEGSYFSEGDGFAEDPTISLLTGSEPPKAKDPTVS
# Chain of SPIB (Q01892 whole entry): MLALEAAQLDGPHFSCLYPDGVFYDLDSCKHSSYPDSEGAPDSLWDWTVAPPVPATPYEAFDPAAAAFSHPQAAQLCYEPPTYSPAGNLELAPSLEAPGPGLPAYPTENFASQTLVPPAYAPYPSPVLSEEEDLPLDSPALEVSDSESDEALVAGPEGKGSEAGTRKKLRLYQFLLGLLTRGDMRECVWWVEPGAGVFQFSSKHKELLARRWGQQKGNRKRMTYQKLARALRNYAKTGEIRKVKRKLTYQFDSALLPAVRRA
# Chain of ETV1 (P50549 whole entry): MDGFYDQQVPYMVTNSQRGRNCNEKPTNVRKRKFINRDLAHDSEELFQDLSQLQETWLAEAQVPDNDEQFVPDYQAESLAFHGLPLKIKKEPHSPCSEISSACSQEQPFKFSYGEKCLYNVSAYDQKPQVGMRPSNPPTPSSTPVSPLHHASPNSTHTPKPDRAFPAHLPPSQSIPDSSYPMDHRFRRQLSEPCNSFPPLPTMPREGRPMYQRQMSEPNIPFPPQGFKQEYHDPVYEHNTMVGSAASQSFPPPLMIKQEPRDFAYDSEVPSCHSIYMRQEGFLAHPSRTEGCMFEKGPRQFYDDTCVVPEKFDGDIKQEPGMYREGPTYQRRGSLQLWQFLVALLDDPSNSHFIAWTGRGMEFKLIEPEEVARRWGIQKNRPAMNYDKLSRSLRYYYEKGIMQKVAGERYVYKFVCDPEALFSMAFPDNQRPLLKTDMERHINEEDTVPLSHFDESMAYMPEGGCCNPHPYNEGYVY
# Chain of CRX (O43186 whole entry): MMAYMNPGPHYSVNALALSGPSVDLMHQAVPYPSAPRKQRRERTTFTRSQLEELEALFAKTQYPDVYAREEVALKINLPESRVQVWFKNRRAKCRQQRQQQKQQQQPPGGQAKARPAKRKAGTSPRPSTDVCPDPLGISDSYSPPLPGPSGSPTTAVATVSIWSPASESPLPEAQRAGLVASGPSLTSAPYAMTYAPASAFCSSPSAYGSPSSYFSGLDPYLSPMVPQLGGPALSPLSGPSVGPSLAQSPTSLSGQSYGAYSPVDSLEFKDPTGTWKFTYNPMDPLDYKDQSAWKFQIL
# Chain of ELF1 (P32519 whole entry): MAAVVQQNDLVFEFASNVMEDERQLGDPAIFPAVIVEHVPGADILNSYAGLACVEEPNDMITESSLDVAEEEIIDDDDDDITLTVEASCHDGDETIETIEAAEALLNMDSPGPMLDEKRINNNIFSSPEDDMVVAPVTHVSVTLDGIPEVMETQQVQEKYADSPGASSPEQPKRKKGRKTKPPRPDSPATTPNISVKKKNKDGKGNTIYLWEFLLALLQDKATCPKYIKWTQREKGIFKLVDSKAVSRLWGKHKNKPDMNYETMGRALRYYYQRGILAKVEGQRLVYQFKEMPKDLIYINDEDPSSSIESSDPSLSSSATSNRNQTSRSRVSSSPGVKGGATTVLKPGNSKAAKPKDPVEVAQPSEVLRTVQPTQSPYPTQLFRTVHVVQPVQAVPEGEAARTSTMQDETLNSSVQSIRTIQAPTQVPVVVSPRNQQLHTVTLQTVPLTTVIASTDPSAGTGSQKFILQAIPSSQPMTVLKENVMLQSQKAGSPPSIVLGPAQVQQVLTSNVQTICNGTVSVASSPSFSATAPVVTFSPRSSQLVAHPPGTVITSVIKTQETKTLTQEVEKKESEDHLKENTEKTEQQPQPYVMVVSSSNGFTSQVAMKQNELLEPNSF
# Chain of ETV5 (P41161 whole entry): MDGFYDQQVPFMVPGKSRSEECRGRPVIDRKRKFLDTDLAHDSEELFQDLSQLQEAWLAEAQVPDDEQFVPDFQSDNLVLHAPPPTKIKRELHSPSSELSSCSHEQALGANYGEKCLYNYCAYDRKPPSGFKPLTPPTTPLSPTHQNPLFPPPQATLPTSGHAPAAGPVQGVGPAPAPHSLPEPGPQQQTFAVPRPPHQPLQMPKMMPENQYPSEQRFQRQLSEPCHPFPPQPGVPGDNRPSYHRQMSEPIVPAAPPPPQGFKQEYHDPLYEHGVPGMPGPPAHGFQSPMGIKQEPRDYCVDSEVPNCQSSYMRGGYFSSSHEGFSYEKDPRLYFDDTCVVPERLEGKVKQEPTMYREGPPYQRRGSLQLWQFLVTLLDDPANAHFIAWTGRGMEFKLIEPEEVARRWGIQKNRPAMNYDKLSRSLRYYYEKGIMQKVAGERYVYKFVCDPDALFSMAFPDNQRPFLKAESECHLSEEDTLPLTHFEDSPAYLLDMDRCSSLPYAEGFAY
sequence,measurement,setting,value
TATTGT,binding signal,FLI1,"1.27 fold enrichment (6-mer frequency, TF over GST control)"
same,binding signal,ELK1,"1.32 fold enrichment (6-mer frequency, TF over GST control)"
same,binding signal,GABPA,"1.29 fold enrichment (6-mer frequency, TF over GST control)"
same,binding signal,ERG,"1.3 fold enrichment (6-mer frequency, TF over GST control)"
same,binding signal,ELF1,"1.28 fold enrichment (6-mer frequency, TF over GST control)"
same,binding signal,EHF,"1.23 fold enrichment (6-mer frequency, TF over GST control)"
same,binding signal,SPI1,"1.19 fold enrichment (6-mer frequency, TF over GST control)"
same,binding signal,SPIB,"1.28 fold enrichment (6-mer frequency, TF over GST control)"
same,binding signal,ELK3,"1.53 fold enrichment (6-mer frequency, TF over GST control)"
same,binding signal,FEV,"1.26 fold enrichment (6-mer frequency, TF over GST control)"
same,binding signal,ETV5,"1.33 fold enrichment (6-mer frequency, TF over GST control)"
same,binding signal,HSF1,"1.27 fold enrichment (6-mer frequency, TF over GST control)"
same,binding signal,SPIC,"1.45 fold enrichment (6-mer frequency, TF over GST control)"
same,binding signal,ELF4,"1.24 fold enrichment (6-mer frequency, TF over GST control)"
same,binding signal,ELK4,"1.36 fold enrichment (6-mer frequency, TF over GST control)"
same,binding signal,ETV2,"1.32 fold enrichment (6-mer frequency, TF over GST control)"
same,binding signal,ELF3,"1.23 fold enrichment (6-mer frequency, TF over GST control)"
same,binding signal,CRX,"1.47 fold enrichment (6-mer frequency, TF over GST control)"
same,binding signal,ETV1,"1.25 fold enrichment (6-mer frequency, TF over GST control)"
